# Experimental data: the supplement of paper PMC8728848
# This excerpt belongs to a sample that is enriched for the strongest signals.
# Columns and labels:
# Assay in all cases: glycan array binding signal (z-score within array); higher = stronger binding
# Conditions in all cases: glycan notation: IUPAC condensed, linker removed
# [1] = biological target: GlcNAc(b1-3)[GlcNAc(b1-6)]GlcNAc(b1-4)GlcNAc
# Outline: (§1)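 From the Consortium for Functional Glycomics database, 3228 arrays were curated, keeping only those whose protein sequence was available. Binding is given as a within-array Z-score averaged across arrays sharing a protein sequence and across linkers. Negative Z-scores can be read as non-binding.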
# [2] = biological target: GlcNAc(b1-4)[GlcNAc(b1-6)]GalNAc
# Outline: as §1
# [3] = biological target: GlcNAc6S(b1-3)Gal(b1-4)GlcNAc
# Outline: as §1
# [4] = biological target: Man(a1-2)Man(a1-3)Man
# Outline: as §1
# [5] = biological target: Man(a1-2)Man(a1-3)[Man(a1-2)Man(a1-6)]Man(a1-6)[Man(a1-2)Man(a1-2)Man(a1-3)]Man
# Outline: as §1
# [6] = biological target: Man(a1-3)[Man(a1-6)]Man(a1-6)[Man(a1-2)Man(a1-3)]Man(b1-4)GlcNAc(b1-4)GlcNAc
# Outline: as §1
# [7] = biological target: Man(a1-3)[Man(a1-6)]Man(a1-6)[Man(a1-3)]Man(b1-4)GlcNAc(b1-4)GlcNAc
# Outline: as §1
# [8] = biological target: Neu5Ac(a2-3)Gal(b1-3)GlcNAc
# Outline: as §1
# [9] = biological target: Neu5Ac(a2-3)Gal(b1-4)GlcNAc(b1-3)Gal(b1-4)GlcNAc(b1-3)Gal(b1-4)GlcNAc(b1-2)Man(a1-3)[Neu5Ac(a2-3)Gal(b1-4)GlcNAc(b1-3)Gal(b1-4)GlcNAc(b1-3)Gal(b1-4)GlcNAc(b1-2)Man(a1-6)]GalNAc
# Outline: as §1
# [10] = biological target: Neu5Ac(a2-3)Gal(b1-4)GlcNAc(b1-3)Gal(b1-4)GlcNAc(b1-3)GalNAc
# Outline: as §1
# [11] = biological target: Neu5Ac(a2-3)Gal(b1-4)[Fuc(a1-3)]GlcNAc(b1-3)GalNAc
# Outline: as §1
# [12] = biological target: Neu5Ac(a2-6)Gal
# Outline: as §1
# [13] = biological target: Neu5Ac(a2-6)Gal(b1-4)GlcNAc(b1-3)Gal(b1-4)GlcNAc(b1-3)Gal(b1-4)GlcNAc
# Outline: as §1
# [14] = biological target: Neu5Ac(a2-6)Gal(b1-4)GlcNAc(b1-3)Gal(b1-4)GlcNAc(b1-3)Gal(b1-4)GlcNAc(b1-2)Man(a1-3)[Neu5Ac(a2-6)Gal(b1-4)GlcNAc(b1-3)Gal(b1-4)GlcNAc(b1-3)Gal(b1-4)GlcNAc(b1-2)Man(a1-6)]GalNAc
# Outline: as §1
# [15] = biological target: Neu5Ac(a2-6)Gal(b1-4)GlcNAc(b1-3)Gal(b1-4)GlcNAc(b1-6)[Gal(b1-3)]GalNAc
# Outline: as §1
# [16] = biological target: Neu5Ac(a2-8)Neu5Ac(a2-3)Gal(b1-3)GalNAc(b1-4)[Neu5Ac(a2-8)Neu5Ac(a2-3)]Gal(b1-4)Glc
# Outline: as §1
# [17] = biological target: Neu5Ac(a2-8)Neu5Ac(a2-8)Neu5Ac(a2-3)[Gal(b1-3)GalNAc(b1-4)]Gal(b1-4)Glc
# Outline: as §1
# [18] = biological target: Neu5Ac(b2-6)Gal(b1-4)GlcNAc
# Outline: as §1
# [19] = biological target: Neu5Gc(a2-3)Gal(b1-4)GlcNAc
# Outline: as §1
# [20] = biological target: Fuc(a1-2)Gal(b1-3)GalNAc(b1-3)Gal(a1-4)Gal(b1-4)Glc
# Outline: as §1
# [21] = biological target: Fuc(a1-2)Gal(b1-4)[Fuc(a1-3)]GlcNAc
# Outline: as §1
# [22] = biological target: Fuc(a1-2)[Gal(a1-3)]Gal(b1-3)GlcNAc(b1-6)GalNAc
# Outline: as §1
# [23] = biological target: Fuc(a1-2)[GalNAc(a1-3)]Gal(b1-4)GlcNAc(b1-3)Gal(b1-4)GlcNAc
# Outline: as §1
# [24] = biological target: Fuc(a1-2)[GalNAc(a1-4)]Gal(b1-4)GlcNAc
# Outline: as §1
# [25] = biological target: Fuc(a1-2)[GalNAc(b1-3)]Gal
# Outline: as §1
# [26] = biological target: Fuc(a1-3)[Gal(b1-4)]GlcNAc(b1-2)Man(a1-3)[Fuc(a1-3)[Gal(b1-4)]GlcNAc(b1-2)Man(a1-6)]Man(b1-4)GlcNAc(b1-4)GlcNAc
# Outline: as §1
# [27] = biological target: Gal(a1-3)Gal(b1-3)GlcNAc(b1-3)GalNAc
# Outline: as §1
# [28] = biological target: Gal(a1-3)Gal(b1-3)GlcNAc(b1-6)GalNAc
# Outline: as §1
# [29] = biological target: Gal(a1-3)Gal(b1-4)GlcNAc(b1-6)GalNAc
# Outline: as §1
# [30] = biological target: Gal(b1-3)GlcNAc(b1-6)GalNAc
# Outline: as §1
# [31] = biological target: Gal(b1-3)GlcNAc6S
# Outline: as §1
# [32] = biological target: Gal(b1-3)[Neu5Ac(a2-6)]GlcNAc(b1-4)Gal(b1-4)Glc
# Outline: as §1
# [33] = biological target: Gal(b1-4)GlcNAc(b1-3)Gal(b1-4)GlcNAc
# Outline: as §1
# [34] = biological target: Gal(b1-4)GlcNAc(b1-3)Gal(b1-4)GlcNAc(b1-3)Gal(b1-4)GlcNAc(b1-3)Gal(b1-4)GlcNAc(b1-2)[Gal(b1-4)GlcNAc(b1-3)Gal(b1-4)GlcNAc(b1-3)Gal(b1-4)GlcNAc(b1-3)Gal(b1-4)GlcNAc(b1-6)]Man(a1-6)[Gal(b1-4)GlcNAc(b1-3)Gal(b1-4)GlcNAc(b1-3)Gal(b1-4)GlcNAc(b1-3)Gal(b1-4)GlcNAc(b1-2)Man(a1-3)]Man(b1-4)GlcNAc(b1-4)[Fuc(a1-6)]GlcNAc
# Outline: as §1
# [35] = biological target: Gal6P(b1-4)GlcNAc
# Outline: as §1
# [36] = biological target: Gal6S(b1-4)GlcNAc
# Outline: as §1
# [37] = biological target: GalNAc(b1-3)Gal(a1-4)Gal(b1-4)GlcNAc
# Outline: as §1
# [38] = biological target: GalNAc(b1-3)Gal(a1-4)Gal(b1-4)GlcNAc(b1-3)Gal(b1-4)Glc
# Outline: as §1
# [39] = biological target: GalNAc(b1-4)GlcNAc(b1-3)GalNAc(b1-4)GlcNAc
# Outline: as §1
# [40] = biological target: GalNAc3S(b1-4)[Fuc(a1-3)]GlcNAc
# Outline: as §1
# [41] = biological target: Glc(b1-4)Glc
# Outline: as §1
# [42] = biological target: GlcNAc(a1-4)Gal(b1-4)GlcNAc
# Outline: as §1
# [43] = biological target: GlcNAc(b1-3)Gal(b1-4)GlcNAc(b1-3)Gal(b1-4)GlcNAc(b1-3)Gal(b1-4)GlcNAc(b1-2)Man(a1-3)[GlcNAc(b1-3)Gal(b1-4)GlcNAc(b1-3)Gal(b1-4)GlcNAc(b1-3)Gal(b1-4)GlcNAc(b1-2)Man(a1-6)]Man(b1-4)GlcNAc(b1-4)GlcNAc
# Outline: as §1
# [44] = biological target: GlcNAc(b1-3)GalNAc
# Outline: as §1
# [45] = biological target: GlcNAc(b1-4)GlcNAc(b1-4)GlcNAc(b1-4)GlcNAc(b1-4)GlcNAc(b1-4)GlcNAc
# Outline: as §1
# [46] = biological target: GlcNAc(b1-6)GalNAc
# Outline: as §1
# [47] = biological target: Man(a1-3)[Man(a1-6)]Man(b1-4)GlcNAc(b1-4)GlcNAc
# Outline: as §1
# [48] = biological target: Man(a1-3)[Man(a1-6)]Man(b1-4)GlcNAc(b1-4)[Fuc(a1-6)]GlcNAc
# Outline: as §1
# [49] = biological target: Man(b1-4)GlcNAc
# Outline: as §1
# [50] = biological target: Neu5Ac(a2-3)Gal(b1-3)GalNAc(b1-4)[Neu5Ac(a2-3)]Gal(b1-4)Glc
# Outline: as §1
# [51] = biological target: Neu5Ac(a2-3)Gal(b1-3)GlcNAc(b1-6)GalNAc
# Outline: as §1
# [52] = biological target: Neu5Ac(a2-3)Gal(b1-4)GlcNAc(b1-2)Man(a1-3)[Neu5Ac(a2-6)Gal(b1-4)GlcNAc(b1-2)Man(a1-6)]Man(b1-4)GlcNAc(b1-4)GlcNAc
# Outline: as §1
# [53] = biological target: Neu5Ac(a2-3)Gal(b1-4)GlcNAc(b1-3)Gal
# Outline: as §1
# [54] = biological target: Neu5Ac(a2-3)Gal(b1-4)GlcNAc(b1-6)GalNAc
# Outline: as §1
# [55] = biological target: Neu5Ac(a2-3)Gal6S(b1-4)GlcNAc
# Outline: as §1
# [56] = biological target: Neu5Ac(a2-6)Gal(b1-4)GlcNAc(b1-2)Man(a1-6)[Gal(b1-4)GlcNAc(b1-2)Man(a1-3)]Man(b1-4)GlcNAc(b1-4)GlcNAc
# Outline: as §1
# [57] = biological target: Neu5Ac(a2-6)GalNAc(b1-4)GlcNAc6S
# Outline: as §1
# [58] = biological target: Neu5Ac(a2-8)Neu5Ac(a2-8)Neu5Ac(a2-8)Neu5Ac(a2-3)[GalNAc(b1-4)]Gal(b1-4)Glc
# Outline: as §1
# [59] = biological target: Neu5Gc(a2-3)Gal(b1-4)Glc
# Outline: as §1
binder,measurement,setting,value
"ECA (Erythrina cristagalli), P83410 (protein) VETISFSFSEFEPGNDNLTLQGAALITQSGVLQLTKINQNGMPAWDSTGRTLYTKPVHMWDSTTGTVASFETRFSFSIEQPYTRPLPADGLVFFMGPTKSKPAQGYGYLGVFNNSKQDNSYQTLAVEFDTFSNPWDPPQVPHIGIDVNSIRSIKTQPFQLDNGQVANVVIKYDAPSKILHVVLVYPSSGAIYTIAEIVDVKQVLPDWVDVGLSGATGAQRDAAETHDVYSWSFQASLPE",glycan array binding signal (z-score),[1],-0.277
same,glycan array binding signal (z-score),[2],-0.228
same,glycan array binding signal (z-score),[3],-0.243
same,glycan array binding signal (z-score),[4],-0.285
same,glycan array binding signal (z-score),[5],-0.091
same,glycan array binding signal (z-score),[6],1.29
same,glycan array binding signal (z-score),[7],-0.177
same,glycan array binding signal (z-score),[8],-0.269
same,glycan array binding signal (z-score),[9],7.35
same,glycan array binding signal (z-score),[10],-0.407
same,glycan array binding signal (z-score),[11],0.567
same,glycan array binding signal (z-score),[12],-0.208
same,glycan array binding signal (z-score),[13],-0.578
same,glycan array binding signal (z-score),[14],5.2
same,glycan array binding signal (z-score),[15],0.104
same,glycan array binding signal (z-score),[16],-0.352
same,glycan array binding signal (z-score),[17],0.194
same,glycan array binding signal (z-score),[18],-0.088
same,glycan array binding signal (z-score),[19],-0.327
DC-ASGPR S+GEE (Homo sapiens) (protein) MTRTYENFQYLENKVKVQGFKNGPLPLQSLLQRLRSGPCHLLLSLGLGLLLLVIICVVGFQNSKFQRDLVTLRTDFSNFTSNTVAEIQALTSQGSSLEETIASLKAEVEGFKQERQAVHSEMLLRVQQLVQDLKKLTCQVATINNNGEEASTEGTCCPVNWVEHQDSCYWFSHSGMSWAEAEKYCQLKNAHLVVINSREEQNFVQKYLGSAYTWMGLSDPEGAWKWVDGTDYATGFQNWKPGQPDDWQGHGLGGGEDCAHFHPDGRWNDDVCQRPYHWVCEAGLGQTSQESH,glycan array binding signal (z-score),[20],0.011
same,glycan array binding signal (z-score),[21],-0.28
same,glycan array binding signal (z-score),[22],3.42
same,glycan array binding signal (z-score),[23],0.807
same,glycan array binding signal (z-score),[24],3.75
same,glycan array binding signal (z-score),[25],4
same,glycan array binding signal (z-score),[26],-0.015
same,glycan array binding signal (z-score),[27],-0.224
same,glycan array binding signal (z-score),[28],4.91
same,glycan array binding signal (z-score),[29],3.92
same,glycan array binding signal (z-score),[30],3.77
same,glycan array binding signal (z-score),[31],-0.332
same,glycan array binding signal (z-score),[32],-0.315
same,glycan array binding signal (z-score),[33],-0.268
same,glycan array binding signal (z-score),[34],-0.145
same,glycan array binding signal (z-score),[35],-0.321
same,glycan array binding signal (z-score),[36],-0.262
same,glycan array binding signal (z-score),[37],4.67
same,glycan array binding signal (z-score),[38],4.39
same,glycan array binding signal (z-score),[39],3.84
same,glycan array binding signal (z-score),[40],-0.27
same,glycan array binding signal (z-score),[41],-0.376
same,glycan array binding signal (z-score),[42],-0.318
same,glycan array binding signal (z-score),[43],-0.276
same,glycan array binding signal (z-score),[44],-0.312
same,glycan array binding signal (z-score),[45],-0.22
same,glycan array binding signal (z-score),[46],3.74
same,glycan array binding signal (z-score),[6],-0.252
same,glycan array binding signal (z-score),[47],-0.021
same,glycan array binding signal (z-score),[48],-0.295
same,glycan array binding signal (z-score),[49],-0.339
same,glycan array binding signal (z-score),[50],-0.329
same,glycan array binding signal (z-score),[51],4.84
same,glycan array binding signal (z-score),[52],-0.297
same,glycan array binding signal (z-score),[53],-0.325
same,glycan array binding signal (z-score),[54],4.38
same,glycan array binding signal (z-score),[55],-0.32
same,glycan array binding signal (z-score),[56],-0.355
same,glycan array binding signal (z-score),[57],0.608
same,glycan array binding signal (z-score),[16],-0.342
same,glycan array binding signal (z-score),[58],1.61
same,glycan array binding signal (z-score),[59],-0.351
